Anthrax LF inh2 – blocks Bacillus anthracis lethal factor protease | P15917 | multiplex microsphere protease cleavage assay, LF | inhibition, % at 10 µM | 360,000 compounds, 0.12% hits; also: plate controls were buffer without enzyme for full effect and enzyme alone for no effect
Vc quorum ag – inducers of Vibrio cholerae quorum light production without autoinducers | activation, % at 18.7 µM | V. cholerae BH1578 lux reporter, luminescence, 6 h | 350,000 compounds, 0.16% hits | AID 588436; in the data active = activation mostly above about 9.7%, no sharp cut-off; inconclusive = no clear call, values can overlap the other calls; inactive = mostly below about 3.7%
Bead autofluor – counter-screen for toxin protease inhibitors: compound fluorescence; compound autofluorescence counterscreen, microsphere flow cytometry; stronger effect = higher value; AID 624483; 360,000 compounds, 3.1% hits; fluorescence intensity (concentration not given with the values); in the data active = fluorescence intensity above about 16000; inconclusive = no clear call, values can overlap the other calls
BoNT-F LC inh – blocks Botulinum neurotoxin F light chain protease; Multiplex microsphere protease cleavage assay, flow cytometry; inhibition, % at 10 µM; 360,000 compounds, 0.22% hits; AID 588497; in the data active = inhibition above about 35%, passing the limit was not always enough; inconclusive = no clear call, values can overlap the other calls; also: plate controls were buffer without enzyme for full effect and enzyme alone for no effect
BoNT-A LC inh2 – BoNT A light chain protease inhibition; multiplex microsphere protease substrate cleavage, flow cytometry; inhibition, % at 10 µM; 360,000 compounds, 0.17% hits; also: plate controls were buffer without enzyme for full effect and enzyme alone for no effect
Active calls of the source: *; i = inactive; ? = inconclusive; . = not tested or not shown. Shown are actives, neighbours in structure and some others; about 3.5% of the full set was active somewhere. Rule as the data show it, unless noted: active = inhibition above about 30%; inconclusive = no clear call, values can overlap the other calls; inactive = below that.

SMILES	Anthrax LF inh2	Vc quorum ag	Bead autofluor	BoNT-F LC inh	BoNT-A LC inh2
Cc1cc(C)c(C)c(OCCCN(C)C)c1	-0.2	-3.7	2481	0.3	-0.1
CC1CN(c2ccccc2)CCN1Cc1nc(Cc2ccccc2)no1 (stereo unspecified)	2.5	-0.5	4697	-5.7	0.1
Cc1ccc(C)c2[nH]c(=O)c(CN(CC3CCCO3)S(=O)(=O)c3ccc4c(c3)OCCO4)cc12 (stereo unspecified)	-3.7	i	11151	-3.3	-0.3
O=C(NC1CCN(C(=O)c2cccs2)CC1)c1ccccc1	-10.9	0.9	?	?	-2.5
COc1ccc(C(=O)NCc2cccnc2)cc1OC	-0.4	-0.4	22834*	-2.1	0.6
Cc1ccc(C)c(S(=O)(=O)N2CCN(CC(=O)Nc3ccc4c(c3)OCCO4)CC2)c1	3.3	1.8	24103*	-2.5	-1.4
COCCNC(=O)CSc1nc2cc3c(cc2c(=O)n1Cc1ccco1)OCO3	-12.7	.	8652	8.6	1.2
C=C(C)c1ccc(C(C)(C)NC(=O)N(Cc2ccccc2)Cc2ccco2)cc1	-2.0	-2.4	22989*	-1.1	?
CC(=O)N1N=C2c3ccccc3CCC2C1c1ccc(F)cc1 (stereo unspecified)	-0.4	-0.5	5476	-4.3	-0.3
CC[C@]1(C(=O)OC)[C@H]2C(=O)N(C)C(=O)[C@H]2[C@H]2CN=C(SCC3CC3)N21	-1.6	i	3627	1.2	0.3
O=C(CSc1nncn1-c1ccccc1)Nc1cc(F)ccc1F	-14.2	i	3896	4.0	0.0
COc1ccc(-c2csc(NC(=O)c3cccc(S(=O)(=O)N4CCN(C)CC4)c3)n2)cc1	-5.0	.	8679	-1.9	-0.1
CCC(=O)Nc1ccc(S(=O)(=O)Nc2cccc(C)c2)cc1OC	0.0	i	23804*	-3.1	-1.7
NCCNC[C@@H]1COC2(CCCCCCCCCCC2)O1	.	-0.8	.	.	.
CC1CCc2c(cnc3ncnn23)C1 (stereo unspecified)	1.2	0.7	4127	-1.4	-0.2
Cc1snc(SCC(=O)c2ccc(Cl)cc2)c1C#N	1.1	i	22846*	-1.9	?
COCCn1c(N)c(C(=O)NCc2cccs2)c2nc3ccccc3nc21	12.7	6.8	20185*	0.3	9.4
N#Cc1ccccc1S(=O)(=O)Nc1ccc2c(c1)C(=O)OC2	-3.5	-0.9	?	?	-4.0
C[C@@H](NC(=O)c1cc2c([nH]c3ccccc32)c(-c2ccccc2)n1)C(=O)O	-8.2	i	3535	24.8	-0.6
O=C(COC(=O)CCC(=O)c1cccs1)Nc1cccc(F)c1	-0.6	10.3	9023	-6.8	-0.2
NC(=O)NC(=O)COC(=O)CCSc1ccccc1	-7.8	i	4229	1.6	0.6
CCOc1ccccc1C(=O)NC(C(=O)OCC(=O)NNC(=O)c1cccs1)C(C)C (stereo unspecified)	-5.2	-0.5	3798	1.5	0.0
Cc1ccc2nc(C3CCN(CC(=O)N4CCCCCC4)CC3)[nH]c2c1	4.1	-0.7	23345*	-0.3	0.4
COc1ccc(N2CCN(C(=O)CSc3ncnc4scc(-c5ccc(C)cc5)c34)CC2)cc1	-20.6	-1.4	?	7.7	17.6
COc1ccc(NC(=O)CSc2nc3ccccc3c(=O)n2CCNC(C)=O)c(OC)c1	-2.1	-0.3	9748	-3.1	-1.5
SMILES	Anthrax LF inh2	Vc quorum ag	Bead autofluor	BoNT-F LC inh	BoNT-A LC inh2
O=C(O)c1ccc(-c2cccc(Cl)c2)o1	0.5	i	23409*	3.1	?
CC(C)(C)NC(=O)c1ccc2c(c1)C(=O)N(C1CCCCC1)C2=O	-6.1	-1.3	16466*	-2.7	-1.5
CN(CC(=O)Nn1cnnc1)S(=O)(=O)c1ccc(Br)cc1	-9.7	0.5	18838*	9.5	?
CC1(C(=O)NC(=S)N(CCC#N)c2ccccc2)CC1(Cl)Cl (stereo unspecified)	-6.6	-2.0	21445*	4.1	2.9
COC(=O)C1=CN(C(C)C)C=C(C(=O)OC)C1c1cc(Br)c(OC)c(OC)c1	-0.5	-0.2	23675*	-5.4	-3.8
COc1ccc(NC(=O)CSc2nnc(NC(=O)C3CCC3)s2)cc1	-4.4	-0.2	4626	-0.7	-0.2
CC(C)(C)Cc1nc(-c2ccc(Cl)cc2)no1	0.7	0.2	21458*	-8.8	-5.4
CCCc1cc(C(N)=O)c(NC(=O)c2ccco2)s1	-1.4	-5.3	16987*	-4.1	-2.0
CC(SC1CCCC1)C(=O)Nc1ccnn1C(C)C (stereo unspecified)	-8.4	0.1	20011*	-1.4	?
O=C(Nc1cc(S(=O)(=O)Nc2ccccc2F)ccc1Cl)c1ccc(F)cc1F	0.8	-4.5	3852	-3.8	-0.3
CC1=NN(CCc2ccccn2)C(=O)CC1	-7.0	-0.3	6319	0.6	0.3
Cc1ccc(-n2c(-c3ccccc3)c[n+]3c2CCc2ccccc2-3)c(C)c1	-3.8	-0.3	3222	3.4	0.1
O=C(c1ccc(CNS(=O)(=O)c2cccc(C(F)(F)F)c2)cc1)N1CCOCC1	-1.5	1.8	22700*	1.2	?
CCN(CC)C(=O)CSc1nc(N)c(C#N)c(-c2cccs2)c1C#N	-1.8	1.4	21936*	-0.7	?
Cn1c2ccccc2c2nnc(SC3CCOC3=O)nc21 (stereo unspecified)	0.5	i	23365*	-0.5	-0.2
COc1cc(OC)c(-c2c3cc(O)c(=O)cc-3oc3cc(O)c(O)cc23)cc1OC	24.1	i	7971	30.3	5.8
Cc1ccc(S(=O)(=O)N(CC(=O)N2CCN(c3ccc(F)cc3)CC2)C2CCCCC2)cc1	0.7	i	23859*	-7.0	-1.2
O=C(CNS(=O)(=O)c1ccc(Br)cc1)N1CCOCC1	-1.8	i	22354*	0.3	-0.2
CCN1CCN(Cc2oc(CO)cc(=O)c2O)CC1	-4.4	-3.8	19271*	1.9	?
CCn1c(SCc2nc(CC(=O)Nc3ccccc3OC)no2)nnc1-c1cccs1	-5.6	-2.9	22928*	-2.1	-0.9
Fc1ccc(Cc2nnc(-c3cccs3)o2)cc1	-8.4	-0.4	5587	2.1	-0.9
Cc1cc(C(=O)Nc2ccc(Cl)c(S(=O)(=O)N3CCOCC3)c2)c2ccccc2n1	?	i	5166	?	4.1
CCc1nc2ccc(C(=O)N3CCN(C(=O)c4ccco4)CC3)cn2c1N(C)Cc1nccn1C	-5.2	-5.0	3571	1.5	-0.3
COc1cc(C2C(C(C)=O)=C(O)C(=O)N2Cc2ccccc2)ccc1O (stereo unspecified)	-1.9	i	3974	-12.1	-2.4
O=C(COC(=O)C1CSC2(c3ccc(F)cc3)CCC(=O)N12)NC(=O)NC1CCCC1 (stereo unspecified)	2.5	-2.6	4438	4.9	-0.7
CCc1ccccc1NC(=O)C1CCN(S(=O)(=O)c2ccc3c(c2)N(C(C)=O)CCO3)CC1	-2.0	-0.3	5264	-0.3	0.4
Cc1ccsc1C(=O)NCCc1ccc(S(N)(=O)=O)cc1	-3.7	-0.5	5780	-1.1	-1.8
